Shiga toxin inh = inhibitors of Shiga toxin in Vero cells | AID 2315 | 9.2% of 290,000 active | Vero cells, Shiga toxin protein synthesis inhibition reporter | inhibition, % at 38.7 µM; in the data active means inhibition mostly above about 28%, no sharp cut-off; inactive means mostly below about 43%
Pf growth 48h = inhibits P. falciparum growth in the first generation, 48 h. P. falciparum luciferase growth in erythrocytes, 48 h. Potency, µM (doses to about 28.7 µM), usual class: inhibitors. 5.9% of 310,000 active. AID 504832; active means well fitted inhibition curve with a large enough effect; inconclusive means small, poorly fitted or top-dose-only effect, or another doubt; inactive means no such curve, though single readings can be large or run the other way
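Erythrocytes infected with P. falciparum carrying an integrated firefly luciferase reporter (2% hematocrit, 0.1% parasitemia final) were exposed to compounds in RPMI 1640 with 0.5% Albumax at 37 C, 5% CO2. Growth inhibition was scored as reduced luminescence.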
CHX counter-1 = counter-screen for Shiga toxin inhibitors: cycloheximide protein synthesis inhibition. cell reporter, cycloheximide protein synthesis inhibition counterscreen. 12% of 300,000 active. max response, %. AID 2314; in the data active means max response mostly above about 13%, no sharp cut-off; inactive means mostly below about 14%; further: read at 38.3 µM for the half of the compounds with a filed dose
NS1 function inh = inhibitors of influenza NS1 protein function; AID 2326; 0.4% of 270,000 active; Potency, µM (highest dose often 46.1 µM); further: actives are rising curves; nearly all actives have a fitted effect of over 50% in size
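OD600 was taken as the measure of yeast growth restored by compound in an NS1-expressing S. cerevisiae strain. Cells had been washed out of glucose medium and diluted 1:100 into galactose -URA medium, pH 6.0.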
Pf growth 96h = P. falciparum growth inhibition at 96 hours; P. falciparum luciferase reporter growth, 96 h; Potency, µM (top dose mostly 28.7 µM), most hits filed as inhibitors; 6.9% of 320,000 active; active means well fitted inhibition curve with a large enough effect; inconclusive means small, poorly fitted or top-dose-only effect, or another doubt; inactive means no such curve, though single readings can be large or run the other way
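P. falciparum expressing integrated firefly luciferase grown in erythrocytes (2% hematocrit, 0.05% parasitemia final) with compounds for 96 hours at 37 C, 5% CO2. Growth inhibition read as loss of luminescence after adding luciferase detection reagent.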
CHX counter-2 = protein synthesis counter-screen activity for Shiga toxin hits; shares compounds with Shiga toxin inh; Cycloheximide counterscreen, protein synthesis reporter, Shiga toxin assay; Potency, µM (titrated, usually from 38.3 µM), usual class: activators; 3% of 510 active
Flu NS1 inh = influenza NS1 function inhibition validation. 1,400 tested, under 10 active. influenza NS1 function cell assay, 15-point titration. shares compounds with NS1 function inh. AID 492980. activity change, negative = inhibition, % at 32.9 µM
A number is an active result; – = inactive; ? = inconclusive; · = no result given; + = active, no number; ! = a repeat was not active. Sampled rows, rich in hits. Any-hit rate of the full collection: about 21%. Unless noted, the call rests on the fitted dose curve.

SMILES | Shiga toxin inh | Pf growth 48h | CHX counter-1 | NS1 function inh | Pf growth 96h | Flu NS1 inh | others
COc1cc(C=O)ccc1OCCOCCOc1ccccc1Cl | – | – | – | – | ? | ·
COC(=O)C1=C(C)NC(=O)NC1c1ccccc1 (configuration not stated) | – | – | – | – | ? | ·
CC(=O)N1c2ccc(S(=O)(=O)N3CCC(C(=O)Nc4cccc(C(F)(F)F)c4)CC3)cc2CC1C (configuration not stated) | – | ? | – | – | ? | ·
CN1c2ccsc2C(O)=C(C(=O)Nc2ccccc2)S1(=O)=O | – | – | – | – | – | ·
CCOC(=O)N/N=C(/c1ccccc1)C1CCCCC1 | – | – | – | – | – | ·
CC(C)CC(C(=O)O)N1C(=O)C2C3CC(C2C1=O)C1C(c2ccccc2)c2sc(=O)[nH]c2SC31 (configuration not stated) | – | – | – | ? | – | –
CCOC(=O)c1ccc(C(=O)OCC)c(NC(=S)Nc2ccc([N+](=O)[O-])cc2OC)c1 | 66.8 | – | 69.1 | 5.01µM | 2.94µM | ?
COCCNC(=O)C(OC(=O)C1=Cc2ccccc2OC1)C(C)C (configuration not stated) | – | – | – | – | ? | ·
COCc1c(C(=O)N2CCN(c3ncccn3)CC2)oc2ccccc12 | · | – | · | · | ? | ·
COc1ccc(S(=O)(=O)CCC(=O)Nc2ccc(OC)cc2OC)cc1 | – | – | – | – | ? | ·
CCOc1ccccc1N1CC(C(=O)Nc2cccc(S(=O)(=O)N3CCCCC3)c2)CC1=O (configuration not stated) | – | ? | – | · | ? | ·
CCOC(=O)C1CCN(S(=O)(=O)c2ccc3c(c2)CCCN3C(C)=O)CC1 | – | – | – | – | · | ·
O=C(CN1C(=O)NC2NC(=O)NC21)NC1CCCCC1 (configuration not stated) | · | · | · | – | · | ·
CCOC(=O)C1=C(C)NC(=O)NC1c1ccc(-c2ccc(Cl)cc2)o1 (configuration not stated) | – | – | – | – | – | ·
O=C(C1CCN(S(=O)(=O)c2cccc3nsnc23)CC1)N1CCc2ccccc21 | – | – | – | – | ? | ·
CCOc1ccc2nc(Cl)c(C3CC(c4ccco4)=NN3S(=O)(=O)c3ccccc3)cc2c1 (configuration not stated) | + | ? | – | 10µM | 7.38µM | –
CN1CCc2c(sc3c2c(=O)n(-c2ccccc2)c2nnc(SCc4ccc(Cl)cc4)n32)C1 | – | ? | – | 13µM | · | –
CS(=O)(=O)N(CC(=O)Nc1ccccc1Sc1ccccc1)C1CCCCC1 | 44.3 | · | – | ? | – | – | CHX counter-2=–
Cc1nn(-c2ccccc2)c2c1C(c1ccc([N+](=O)[O-])cc1)N1C(=N2)C(=O)Nc2ccccc21 (configuration not stated) | – | ? | – | 10µM | 5.9µM | –
COc1ccc(/C=C(/NC(=O)c2ccc(OC)c(OC)c2)C(=O)NCCc2c[nH]c3ccccc23)cc1 | – | ? | – | 7.94µM | ? | –
COc1ccccc1CNC(=O)[C@@H]1CCCN1S(=O)(=O)c1ccc(Cl)cc1 | – | – | – | – | – | ·
CC1(c2ccc(OCC#N)cc2)C=C(c2ccc(OCC#N)cc2)n2nc(C(F)(F)F)nc2N1 (configuration not stated) | – | 9.28µM | – | 10µM | 7.38µM | ?
CCc1cc2c(=O)n(Cc3ccco3)c(SCC(=O)N3CCCc4ccccc43)nc2s1 | – | 9.3µM | 19 | 7.1µM | – | –
CC(C)[C@H](NC(=O)[C@@H]1CSSC[C@H](NC(=O)[C@H](CC(=O)O)NC(=O)[C@H](C)NC(=O)[C@@H](NC(=O)CNC(=O)[C@H](C)N)[C@@H](C)O)C(=O)N[C@@H](Cc2ccccc2)C(=O)N[C@@H](Cc2c[nH]c3ccccc23)C(=O)N[C@@H](CCCCN)C(=O)N[C@@H](Cc2ccc(O)cc2)C(=O)N1)C(=O)O | – | · | – | · | · | ·
COc1ccc(N(C)S(=O)(=O)c2cccc(C(=O)N3CCN(S(=O)(=O)c4ccc(C)cc4)CC3)c2)cc1 | – | 5.86µM | – | 11.2µM | 2.62µM | –
SMILES | Shiga toxin inh | Pf growth 48h | CHX counter-1 | NS1 function inh | Pf growth 96h | Flu NS1 inh | others
COc1ccc(NC(=O)CSc2nnc(CN3CCOCC3)n2-c2ccccc2)cc1Cl | – | – | – | – | ? | ·
CC(C)=CCN1CCN(Cc2cn(C(C)C)c3ccccc23)CC1CCO (configuration not stated) | – | ? | – | 11µM | ? | –
COC(=O)C1CCN(C(=O)CSc2ccccc2)CC1 | – | – | – | – | ? | ·
O=C(NCc1cccnc1)C1CC(c2ccc(F)cc2)=NO1 (configuration not stated) | – | – | – | – | – | ·
Cc1ccc(CC(=O)Nc2ccc(S(=O)(=O)N3CCOCC3)cc2)cc1 | – | – | – | ? | – | –
CCCCC1=CC2=C(c3ccco3)C(=O)C(C)(OC(=O)c3ccc(OC)cc3)C(=O)C2=CN1CCc1ccccn1 (configuration not stated) | – | ? | – | ? | ? | –
COc1ccc(N=C2S/C(=C\c3cc(C)n(C)c3C)C(=O)N2CC(C)C)cc1 | – | ? | – | 7.08µM | ? | –
Cc1cccc(NC(=O)CCN2C(=O)c3ccccc3S2(=O)=O)c1C | 17 | – | – | – | – | · | CHX counter-2=–
COc1cc(/C=C2/C(=O)N(c3ccc(Br)cc3)N=C2C)cc(OC)c1OC | – | – | – | 11µM | – | –
CCc1ccc(-n2c(=S)sc3c(=O)n(-c4ccccc4)c(SCC(=O)O)nc32)cc1 | – | – | – | – | ? | ·
Cn1c(=O)n(-c2ccccc2)c(=O)c2c3c(sc21)COC(C)(C)C3 | – | – | – | 8.91µM | · | –
Cc1cccc(NC(=S)N=Nc2c(O)n(C)c3ccc(S(=O)(=O)N4CCOCC4)cc23)c1 | – | 8.28µM | – | ? | 2.33µM | –
Cc1cc(=O)[nH]c(N/N=C/c2c(O)n(-c3ccccc3)c(=O)c3ccccc23)n1 | – | – | – | 10µM | – | –
Cc1nc(-c2ccc(Cl)cc2)sc1C1(C)CC(c2c(Cl)cccc2Cl)=NO1 (configuration not stated) | – | – | – | 10µM | – | –
COc1cc2c(cc1OC)CN(C(=O)Nc1ccccc1)CC2 | – | – | – | – | – | ·
NNC(=O)CNC(c1ccccc1)c1cc(Br)ccc1NC(=O)c1ccc(Br)cc1 (configuration not stated) | – | 8.3µM | – | 7.1µM | – | –
COc1ccccc1NC(=O)CN(c1ccc(C)cc1)S(=O)(=O)c1c(C)n[nH]c1C | – | ? | – | ? | · | –
COc1ccc(C2NC(=O)NC(C)=C2C(=O)OC2CCC(C)CC2)cc1 (configuration not stated) | – | – | – | ? | ? | –
COc1ccccc1NC(=O)C/C(N)=N/O | – | · | – | 13µM | – | –
CC1CCCCN1CCNC(=O)CN1C(=O)CSc2ccc(S(=O)(=O)N3CCCCC3)cc21 (configuration not stated) | – | – | – | – | ? | ·
OC(CNCC(c1ccco1)N1CCCCC1)c1ccccc1 (configuration not stated) | – | 1.3µM | – | 2.2µM | ? | –

Screening results as filed in PubChem BioAssay.
